TDP1 cell noCPT: qHTS for Inhibitors of human tyrosyl-DNA phosphodiesterase 1 (TDP1): qHTS in cells in absence of CPT | AID 686978, 2013 | Potency, µM (doses to about 46.2 µM), for inactives: at the top dose activity change, negative = growth inhibition, usual class: inhibitors | 15% of 420,000 active | DT40 Tdp1-/- hTDP1 cells, no CPT, ATP luminescence, 48 h; further: nearly all actives have a fitted effect of over 55% in size
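No-CPT arm: Tdp1-/-;hTDP1 DT40 cells (400/well) plus compounds, incubated ≥48 hr at 37 °C. Readout CellTiter-Glo luminescence.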
12-LOX inh: inhibitors of human 12S-lipoxygenase ALOX12. P18054. purified 12hLO, xylenol orange hydroperoxide absorbance. Potency, µM (top dose mostly 108 µM), for inactives: at the highest dose activity change, negative = inhibition, usual class: inhibitors. 1.1% of 580,000 active. AID 1671190
Target sequence (P18054 whole entry, looked up): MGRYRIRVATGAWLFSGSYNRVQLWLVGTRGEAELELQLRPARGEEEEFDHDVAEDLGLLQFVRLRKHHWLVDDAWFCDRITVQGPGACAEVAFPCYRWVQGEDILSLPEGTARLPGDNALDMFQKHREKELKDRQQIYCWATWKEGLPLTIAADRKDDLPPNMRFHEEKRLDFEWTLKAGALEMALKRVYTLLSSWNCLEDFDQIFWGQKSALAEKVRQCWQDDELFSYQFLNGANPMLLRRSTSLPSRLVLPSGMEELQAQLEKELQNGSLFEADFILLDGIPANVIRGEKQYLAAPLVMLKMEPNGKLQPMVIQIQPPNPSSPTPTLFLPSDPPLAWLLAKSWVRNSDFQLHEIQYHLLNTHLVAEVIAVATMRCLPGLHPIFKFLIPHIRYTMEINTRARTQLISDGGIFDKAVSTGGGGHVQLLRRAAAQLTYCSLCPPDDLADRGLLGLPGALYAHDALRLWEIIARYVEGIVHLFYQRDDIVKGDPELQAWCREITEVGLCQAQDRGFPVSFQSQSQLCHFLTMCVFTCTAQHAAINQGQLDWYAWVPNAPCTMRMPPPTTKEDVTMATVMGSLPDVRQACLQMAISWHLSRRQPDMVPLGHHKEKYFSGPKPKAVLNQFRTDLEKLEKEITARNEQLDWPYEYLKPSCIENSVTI
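Purified human 12hLO at 150 nM in 25 mM Hepes, 0.01% Triton X-100, pH 7.0, preincubated 15 min at room temperature with compound. Reaction started with 40 uM arachidonic acid, 30 min at room temperature. Hydroperoxide measured by Fe-xylenol orange, 573/405 nm absorbance ratio.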
ELG1 repair inh: inhibitors of ELG1-dependent DNA repair in HEK293T cells. Potency, µM (titrated, usually from 46.1 µM), for the others: at the highest dose activity change, negative = inhibition, usual class: inhibitors. 2.3% of 330,000 active. HEK293T ELG1-luciferase reporter, luminescence, 16 h; DNA damage induced by 5-fluorouridine. AID 504467; further: nearly all actives have a fitted effect of over 55% in size
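Quantitative HTS, concentration-response format. 2,000 cells/well co-treated with 5-fluorouridine and compound, 16 hr in 5% CO2 at 37 °C; ONE-Glo luminescence read after 30 min.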
Gal4-VP16 FLuc: inhibits Gal4-VP16 luciferase reporter, ROR gamma counter-screen; Drosophila S2 Gal4-VP16 UAS-luciferase, luminescence, 20 h; Potency, µM (titrated, usually from 53.6 µM), for the others: at the top dose activity, negative = inhibition, actives largely listed as inhibitors; 3.5% of 310,000 active; AID 2546;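 further: Gal4-VP16 expression switched on by copper sulfate through the metallothionein promoter; nearly all actives have a fitted effect of over 50% in size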
TDP1 cell CPT: DT40-hTDP1 cell growth loss with CPT; chicken DT40 Tdp1-/-;hTDP1 cells + 20 nM CPT, ATP luminescence, 48 h; Potency, µM (series often up to 46.2 µM), inactives show at the top dose activity change, negative = growth inhibition, actives largely listed as inhibitors; 12% of 420,000 active; AID 686979; further: nearly all actives have a fitted effect of over 55% in size
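Cell growth measured by CellTiter-Glo luminescence after a minimum 48 h, 37 C compound exposure with 20 nM CPT in Tdp1-knockout DT40 cells stably expressing hTDP1, seeded 400/well; qHTS titration format.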
RORg inh: ROR gamma (mouse) transcription inhibition; Drosophila S2 Gal4-RORgamma UAS-luciferase reporter, 20 h; Potency, µM (titrated, usually from 53.6 µM), for inactives: top-dose activity change, negative = inhibition, actives largely listed as inhibitors; 5.4% of 310,000 active; further: nearly all actives have a fitted effect of over 60% in size
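Drosophila Schneider cells stably carrying a metallothionein-driven Gal4 DBD–ROR gamma fusion and a UAS-Photinus luciferase reporter were exposed to compound for 1 hr, then induced with copper sulfate (700 uM final) for 20 hr at ambient temperature before luminescence reading.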
* = called active by the depositor; ? = inconclusive; . = not tested or not shown; [ ] = remark or other dose. The list is not random: actives were taken first. Their share in the collection is about 15%. The call rests on the fitted dose curve; in most records, active means well fitted curve in the direction sought with a large enough effect; inconclusive means small, poorly fitted or top-dose-only effect, or another doubt; inactive means no such curve, though single readings can be large; an effect the other way counts as inactive or inconclusive. On the % scale 0 is the no-effect control and ±100 the full control effect; potency means the concentration at half of the fitted maximal effect.

SMILES	TDP1 cell noCPT	12-LOX inh	ELG1 repair inh	Gal4-VP16 FLuc	TDP1 cell CPT	RORg inh
Cc1ccc(C)c(NC(=O)c2ccc3c(c2)N(Cc2ccc(F)cc2)C(=O)CS3=O)c1 (centres undefined)	-27%	-34%	?	-10%	-25%	94%
C=CCOc1ccccc1NC(=O)c1ccccc1C	.	4%	.	.	.	.
CCCCC(CC)CNC(=O)CCCn1c(=O)[nH]c2ccsc2c1=O (centres undefined)	?	-22%	.	.	15µM*	.
Nc1ccc(N2CCCCC2)c2nonc12	16µM*	?	2%	3%	26µM*	-28%
Cc1sc2nc3n(c(=O)c2c1C)CCCCC3	?	142%	?	24%	-17%	?
Cc1sc(NC(=O)C(C)C)c(C(=O)Nc2ccccc2)c1C	15µM*	-34%	1%	8%	?	27%
COc1ccc(NC(=S)N(CCN2CCOCC2)Cc2ccccc2F)cc1	-6%	0%	0%	7%	0%	?
O=C(NCCc1ccc(F)cc1)Nc1ccc([N+](=O)[O-])cc1	16µM*	60%	?	-7%	29µM*	?
N#Cc1nc(COc2ccc(F)cc2)oc1NCc1ccc(F)cc1	.	4%	.	.	.	.
COc1ccc(C(=O)N[C@H]2C[C@@H]3CC[C@H]2C3)cc1OC	.	1%	.	.	.	.
Cc1ccc(C)c(N2CCN(C(=O)C3CCN(c4nc(C)cc(C)n4)CC3)CC2)c1	12µM*	-12%	?	4%	15µM*	11%
Cc1oc2cc(O)ccc2c(=O)c1-c1nc2ccccc2s1	.	-23%	.	.	.	.
O=C(CS(=O)(=O)c1cccc2nsnc12)N1CCN(c2ccccc2F)CC1	-21%	-7%	.	.	-17%	.
CN(C)CCNC(=O)c1cc(-c2ccccn2)nc2ccccc12	.	32%	.	.	.	.
COc1ccc(-c2ccc(=O)n(CCNC(=O)Cc3ccc(Cl)cc3)n2)cc1	.	32%	.	.	.	.
CC(C)CCN(C(=O)Nc1ccc(Cl)c(Cl)c1)C1CCN(C(C)C)CC1	15µM*	?	.	.	15µM*	.
Cc1ccc(CNC(=O)[C@H](Cc2ccccc2)NC(=O)c2cccs2)n1C	.	3%	.	.	.	.
O=C(NCC12CCCC=C1N(Cc1ccccc1)C(=O)CC2)C1CCC1 (centres undefined)	.	-14%	.	.	.	.
COc1cc2c(cc1NC(=O)CCCN1C(=O)CCC1=O)oc1ccccc12	?	0%	?	3%	-18%	29%
O/N=C(\c1ccccn1)C1CC1c1ccccc1 (centres undefined)	?	?	-1%	-13%	?	13µM*
COc1ccc(C(=O)NCCC2CCN(C(=O)Nc3ccc(F)cc3)CC2)cc1OC	.	51%	.	.	.	.
CCCc1nc2c(=O)n(C)c(=O)nc-2n(C)n1	1.2µM*	-28%	4.6µM*	2.8µM*	1.6µM*	1.4µM*
CCCn1c(C)nc2c(NCCN3CCCCC3)nc(C)nc21	.	.	.	-4%	.	-1%
CCC1(C)Cc2c(sc3nnn(CC(=O)Nc4ccccc4C)c(=O)c23)CO1 (centres undefined)	?	-27%	10µM*	-1%	?	43%
Cc1cc(NC(=O)/C=C/c2ccc(F)cc2)n(-c2nc3ccccc3[nH]2)n1	15µM*	-8%	19%	1µM*	?	1.3µM*
SMILES	TDP1 cell noCPT	12-LOX inh	ELG1 repair inh	Gal4-VP16 FLuc	TDP1 cell CPT	RORg inh
CN1CC(=O)N(c2cccnc2)Cc2c1ncnc2N1CCCCC1	.	4%[176 µM]	.	.	.	.
O=C(COc1cccnc1[N+](=O)[O-])Nc1cccc2ccccc12	-2%	.	4%	.	-15%	.
S=C(Nc1ccccc1)Nc1ccc(Br)cc1	21µM*	-28%	-13%	?	16µM*	?
CC(C)CNc1oc(COc2ccc(F)cc2)nc1C#N	.	15%	.	.	.	.
O=S(=O)(NCC(c1ccco1)N1CCN(c2ccc(F)cc2)CC1)c1ccccc1 (centres undefined)	21µM*	4%	.	.	?	.
CCCNC(=O)c1c(NC(=O)C2COc3ccccc3O2)sc2c1CCCC2 (centres undefined)	?	353%	?	-8%	12µM*	-3%
O=C(Oc1ccc(OC(=O)C2CCC2)cc1)C1CCC1	23µM*	-2%	-17%	22µM*	?	11µM*
CCOc1ccc(Nc2nc(N3CCCCC3)nc(N3CCCCC3)n2)cc1	?	-17%	2%	1%	-21%	-16%
COC(=O)[C@H](Cc1ccc(OC)cc1)NC(=O)[C@H]1CN(C(=O)c2cccnc2)CCN1C(=O)NC(C)C	.	24%	.	.	.	.
O=C(Cc1c(F)cccc1Cl)NC1CCc2n[nH]c(=O)n2CC1 (centres undefined)	.	19%	.	.	.	.
COc1cccc(C(=O)Nc2cccc(-c3nnc(-c4ccccc4)o3)c2)c1	18µM*	130%	.	.	?	.
Cc1ccc(/C=C2\SC(=S)N(CC3CCCO3)C2=O)o1 (centres undefined)	?	6.3µM*	-1%	?	?	13µM*
COCCNC(=O)C1(C)CCCN(Cc2ccc(-c3ccccc3)o2)C1 (centres undefined)	?	0%	.	.	?	.
Cc1ccnc(NC(=O)COc2ccc3oc4c(c3c2)CCCC4)c1	12µM*	0%	?	25%	?	77%
Cn1cnc([N+](=O)[O-])c1S(=O)(=O)Oc1ccc(Cl)cc1	2.1µM*	1%	.	.	0.65µM*	.
Cc1ccccc1N/N=C1\CCCNC1=O	-8%	4.5µM*	?	-8%	-21%	-25%
CC(C)(C)C(=O)NC[C@H]1O[C@H](Cc2cc(-c3ccc(F)cc3)on2)CC[C@@H]1O	.	22%[176 µM]	.	.	.	.
